The values that follow come from the supplement of paper PMC13380429.

Test [1] has as its system Vero E6 infected with SARS-CoV-2. Put plainly: morphology score (similarity to uninfected cells); higher = more like uninfected cells. The settings on record: 24 h.
Test [2] has the same test system. Put plainly: SARS-CoV-2 infection rate relative to infected DMSO; higher = more infection, active = 60 or less. The following applies: 24 h.

Molecules are shown by their SMILES.

Consider `Oc1ccc(Cl)c2c1CCC2` [chlorindanol] (10 µM), for which, in test [1], the morphology score worked out at 0.109. In test [2], the SARS-CoV-2 infection rate is 102% (inactive).

For `Oc1ccc(Cl)c2cccnc12` [cloxyquin] (10 µM), the morphology score in test [1] was -0.13. Besides, the SARS-CoV-2 infection rate in test [2] was 109% (inactive).

Regarding `N#Cc1c(N(CC(=O)O)CC(=O)O)sc(C(=O)O)c1CC(=O)O` [Strontium Ranelate] (10 µM), in test [1], the morphology score was -0.000723. Moreover, in test [2], the SARS-CoV-2 infection rate was 107% (inactive).

In the case of `CCC(O)(CC(N)=O)c1ccccc1` (stereo not given) [3-hydroxy-3-phenylpentanamide] (10 µM), the morphology score in test [1] came to 0.0251. Further, the SARS-CoV-2 infection rate in test [2] was 112% (inactive).

Consider `Cc1ccccc1C(=O)Nc1ccc(C(=O)N2CCCC(O)c3cc(Cl)ccc32)c(C)c1` (stereo not given) [tolvaptan] (10 µM), for which the morphology score in test [1] amounted to 0.0857. In addition, the SARS-CoV-2 infection rate in test [2] is 120% (inactive).

`O=C(Nc1ccc(C(O)(C(F)(F)F)C(F)(F)F)cc1)c1ccc(C(F)(F)F)cc1` (10 µM) returned a morphology score in test [1] of 0.265. The SARS-CoV-2 infection rate in test [2] was 85% (inactive).

Turning to `Nc1ncnc2c1ncn2[C@H]1CC[C@@H](CO)O1` [dideoxyadenosine] (10 µM), the morphology score in test [1] amounted to 0.103. The SARS-CoV-2 infection rate in test [2] is 99% (inactive).

In turn, `O=C1C2CC=CCC2C(=O)N1SC(Cl)(Cl)Cl` (stereo not given) [captan] (10 µM) registered a morphology score in test [1] of 0.232. In addition, the SARS-CoV-2 infection rate in test [2] is 93% (inactive).

In test [1], `C[C@H]1O[C@@H](Oc2c(-c3cc(O)c(O)c(O)c3)oc3cc(O)cc(O)c3c2=O)[C@@H](O)[C@@H](O)[C@@H]1O` [myricitrin] (10 µM) yielded a morphology score of 0.147. In test [2], the SARS-CoV-2 infection rate was 103% (inactive).

In test [1], `C=C1CC/C=C(\C)CC[C@@H]2[C@@H]1CC2(C)C` [g-caryophyllene] (10 µM) yielded a morphology score of 0.0545. In addition, in test [2], the SARS-CoV-2 infection rate was 95% (inactive).

In test [1], `CC(C)C[C@@H](C=O)NC(=O)[C@H](CC(C)C)NC(=O)[C@H](CC(C)C)NC(=O)OCc1ccccc1` (10 µM) had a morphology score of 0.514. In addition, the SARS-CoV-2 infection rate in test [2] is 66% (inactive).

In the case of `C=C[C@]1(C)C[C@@H](OC(=O)CSC(C)(C)CNC(=O)[C@H](N)C(C)C)[C@]2(C)[C@H](C)CC[C@]3(CCC(=O)[C@H]32)[C@@H](C)[C@@H]1O` [valnemulin] (10 µM), the morphology score in test [1] was determined as 0.0538. Also, the SARS-CoV-2 infection rate in test [2] was 116% (inactive).

For the compound `NCC(CS(=O)(=O)O)c1ccc(Cl)cc1` (stereo not given) [saclofen] (10 µM), the morphology score in test [1] amounted to 0.194. For the same compound, the SARS-CoV-2 infection rate in test [2] was 94.5% (inactive).

In test [1], `C/C(=N\NC(=S)N1CCC1)c1ccccn1` (0.833333 µM) returned a morphology score of 0.0268. Also, the SARS-CoV-2 infection rate in test [2] is 114% (inactive).

As to `COc1c(Nc2ccc(S(C)(=O)=O)nc2C)ncnc1OC1CCN(C(=O)OC(C)C)CC1` (10 µM), the morphology score in test [1] was -0.00778. Also, the SARS-CoV-2 infection rate in test [2] is 100% (inactive).

In test [1], `CN(CCc1ccc(Cl)c(Cl)c1)CCN1CCCC1` (10 µM) had a morphology score of 0.355. Moreover, the SARS-CoV-2 infection rate in test [2] was 74.5% (inactive).

Regarding `Cc1cccc(Nc2nc(-c3ccncc3)cs2)c1` (0.833333 µM), the morphology score in test [1] came to 0.455. Besides, the SARS-CoV-2 infection rate in test [2] is 61% (inactive).

In test [1], `CC(C)(C)NCC(O)c1cc(Cl)c(N)c(Cl)c1` (stereo not given) [clenbuterol] (10 µM) yielded a morphology score of -0.0972. The SARS-CoV-2 infection rate in test [2] is 110% (inactive).

Take `CC(C)=CCC/C(C)=C/CC/C(C)=C/C=C/C(C)=C/C(=O)O` [peretinoin] (10 µM): in test [1], the morphology score is -0.00242. Moreover, in test [2], the SARS-CoV-2 infection rate was 108% (inactive).

Regarding `O=C(O)[C@]1(Cc2cccc(Nc3nccs3)n2)CC[C@@H](Oc2cccc(Cl)c2F)CC1` (0.833333 µM), the morphology score in test [1] was determined as 0.175. The SARS-CoV-2 infection rate in test [2] is 106% (inactive).

Regarding `CCCCCCCCCCCCCC[C@@H](O)[C@@H](O)[C@@H](N)CO` [phytosphingosine] (10 µM), in test [1], the morphology score was -0.0786. Moreover, the SARS-CoV-2 infection rate in test [2] was 108% (inactive).

In the case of `CCCN1CCC[C@@H]2Cc3nc(N)ncc3C[C@H]21` [quinelorane] (10 µM), the morphology score in test [1] turned out to be 0.13. Also, in test [2], the SARS-CoV-2 infection rate was 106% (inactive).

In test [1], `CC(C)(N)c1cc(C(=O)N[C@@H]2CCc3ccc(Oc4ccnc5c4CCC(=O)N5)cc3C2)cc(C(F)(F)F)c1` (0.833333 µM) displayed a morphology score of 0.227. Besides, in test [2], the SARS-CoV-2 infection rate was 99% (inactive).

`O=C(CO)[C@@H](O)[C@@H](O)[C@H](O)CO` [tagatose] (10 µM) returned a morphology score in test [1] of -0.0178. Further, the SARS-CoV-2 infection rate in test [2] is 108% (inactive).

In the case of `OC(CCCN1CCCCC1)(c1ccccc1)c1ccccc1` [diphenidol] (10 µM), the morphology score in test [1] was -0.109. The SARS-CoV-2 infection rate in test [2] was 104% (inactive).

For the compound `C/C(O)=C(\C#N)C(=O)Nc1cc(Br)ccc1Br` (10 µM), the morphology score in test [1] was 0.00477. In test [2], the SARS-CoV-2 infection rate was 105% (inactive).

With `O=[N+]([O-])O[C@H]1CO[C@H]2[C@@H]1OC[C@H]2O[N+](=O)[O-]` [isosorbide-dinitrate] (10 µM), the morphology score in test [1] worked out at 0.0765. For the same compound, in test [2], the SARS-CoV-2 infection rate was 112% (inactive).

For the compound `CCN(CC)CCCC(C)Nc1ccnc2cc(Cl)ccc12` (stereo not given) [chloroquine] (10 µM), the morphology score in test [1] amounted to 0.554. In addition, the SARS-CoV-2 infection rate in test [2] was 57.5% (active).

In turn, `CN1C(=O)CC[C@H]1c1cccnc1` [cotinine] (10 µM) returned a morphology score in test [1] of 0.0591. The SARS-CoV-2 infection rate in test [2] was 108% (inactive).

For the compound `CCCC[N+]1(C)[C@@H]2C[C@@H](OC(=O)[C@H](CO)c3ccccc3)C[C@H]1[C@@H]1O[C@@H]12` (stereo not given in full) [butylscopolamine-bromide] (10 µM), the morphology score in test [1] stood at 0.191. In addition, the SARS-CoV-2 infection rate in test [2] was 102% (inactive).
